Assay results taken from PubChem BioAssay (Tox21).
Where “and” joins values, the source holds several entries; their conditions need not be identical. Equal values may be shown once. Results filed as inconclusive are left out. Entries that show only a call come without a potency. More than one record can exist for a structure, and the calls need not agree. Calls of active or inactive are those of the source. Unless noted, calls follow the shape of the dose curve; as a rule, active = well fitted curve in the direction sought with a large enough effect in the repeat runs; inconclusive = weak or mixed curves; inactive = no such curve, though single readings can be large; an effect the other way counts as inactive or inconclusive.

Columns and labels:
[1] = A CellTox Green Cytotoxicity Assay to monitor cytotoxicity in HepG2 cells - 0 hour (AID 1224882); also: nearly all actives have a fitted effect of over 35% in size
How it was run: (§1)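 HepG2 cells, 600/well, preincubated 5 h with CellTox Green dye, then exposed to Tox21 compounds in DMSO at 37 C for up to 40 h. Dead-cell DNA fluorescence read at the indicated time point.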

[2] = A CellTox Green Cytotoxicity Assay to monitor cytotoxicity in HepG2 cells - 32 hour (AID 1224883); also: nearly all actives have a fitted effect of over 50% in size; also: potency is read from the fitted curve at half-maximal effect
How it was run: as §1

[3] = A CellTox Green Cytotoxicity Assay to monitor cytotoxicity in HEK293 cells - 8 hour (AID 1224884); also: nearly all actives have a fitted effect of over 35% in size
How it was run: (§2)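 HEK293 cells, 600/well, were preincubated 5 hours and then exposed to compounds at 37 C for up to 40 hours. A cell-impermeant cyanine dye staining dead-cell DNA was read by fluorescence at 0, 8, 16, 24, 32 and 40 h time points.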

[4] = qHTS RealTime-Glo MT Cell Viability Assay in HepG2 cells - 16 hour (AID 1224885); also: nearly all actives have a fitted effect of over 50% in size
How it was run: (§3)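 HepG2 suspension premixed with RealTime-Glo reagents is plated at 600 cells per well and left 5 h at 37 C/5% CO2. Compounds in DMSO then go in, and bioluminescence reflecting viable cell number is recorded over 40 h.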

[5] = qHTS RealTime-Glo MT Cell Viability Assay in HEK293 cells - 24 hour (AID 1224886); also: nearly all actives have a fitted effect of over 50% in size; also: potency is read from the fitted curve at half-maximal effect
How it was run: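 Reads taken at 0, 8, 16, 24, 32 and 40 h from the same wells. HEK293 cells (600/well) carried RealTime-Glo reagents from seeding, with compound added after a 5 h settle at 37 C.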

[6] = qHTS RealTime-Glo MT Cell Viability Assay in HEK293 cells - 8 hour (AID 1224887); also: top concentration of the series differs between compounds; nearly all actives have a fitted effect of over 50% in size
How it was run: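 600 cells/well were plated with the nonlytic NanoLuc/prosubstrate reagent, pre-incubated 5 h, then given 23 nL of compound in DMSO. Incubation at 37 C for 40 h, with luminescence from viable-cell-reduced substrate read repeatedly from 0 h.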

[7] = A CellTox Green Cytotoxicity Assay to monitor cytotoxicity in HEK293 cells - 16 hour (AID 1224888); also: nearly all actives have a fitted effect of over 35% in size
How it was run: as §2

[8] = qHTS RealTime-Glo MT Cell Viability Assay in HepG2 cells - 0 hour (AID 1224889); also: nearly all actives have a fitted effect of over 50% in size
How it was run: as §3

[9] = A CellTox Green Cytotoxicity Assay to monitor cytotoxicity in HepG2 cells - 8 hour (AID 1224890); also: nearly all actives have a fitted effect of over 45% in size
How it was run: as §1

[10] = qHTS assay to identify small molecule antagonists of the estrogen receptor alpha (ER-alpha) signaling pathway using the BG1 cell line in the presence of 0.1 nM 17-beta-estradiol - cell viability counter screen (AID 1259241); also: nearly all actives have a fitted effect of over 40% in size
How it was run: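 Estradiol-stimulated (0.1 nM) VM7Luc4E2 cells exposed to compounds 22 hr; viability measured by fluorescence of cleaved CellTiter-Fluor substrate after 30 min.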

[11] = qHTS assay to identify small molecule antagonists of the androgen receptor (AR) signaling pathway using the MDA cell line in the presence of 0.5 nM R1881 - cell viability counter screen (AID 1259242); also: nearly all actives have a fitted effect of over 45% in size; also: potency is read from the fitted curve at half-maximal effect
How it was run: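 MDA-kb2 cells (MMTV-luciferase, AR/GR responsive) were treated with compounds plus 0.5 nM R1881 (final) for 16 hr at 37C, 0% CO2. Viability was then read in the same wells as live-cell protease fluorescence (CellTiter-Fluor, 30 min).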

[12] = qHTS assay to identify small molecule phospholipidosis (PLD) inducers (AID 1259344; active = well fitted curve in the direction sought with a large enough effect; an effect the other way counts as inactive or inconclusive)
How it was run: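 HepG2 cells grown on collagen I take up LipidTOX Red while exposed to compound for 24 h; after fixation they are imaged at 20x and pit metrics are extracted.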

[13] = qHTS assay to identify small molecule HDAC inhibitors (AID 1259364); also: top concentration of the series differs between compounds; nearly all actives have a fitted effect of over 45% in size
How it was run: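 Wild-type HCT-116 cells, plated overnight at 37 C, exposed to compounds 2 hr at 37 C; luminogenic HDAC-Glo substrate then added 30 min at room temperature. Luminescence reports relative endogenous class I/II HDAC activity.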

[14] = qHTS assay to identify small molecule agonists of the sonic hedgehog signaling (Shh) pathway - cell viability counter screen (AID 1259366); also: nearly all actives have a fitted effect of over 50% in size
How it was run: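 Same-well cytotoxicity read. Gli1-Luc reporter 3T3 cells; compounds 24hr, 37C/5% CO2; CellTiter-Fluor fluorescence.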

[15] = qHTS assay to identify small molecule antagonists of the sonic hedgehog signaling (Shh) pathway - cell viability counter screen (AID 1259367); also: nearly all actives have a fitted effect of over 55% in size
How it was run: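 After a 4 hr settling period, 3T3 Gli1-Luc cells were treated with DMSO-dissolved chemicals and conditioned medium, kept 24 hr at 37C in 5% CO2, and assayed for viability by CellTiter-Fluor fluorescence following 1 hr reagent incubation.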

[16] = qHTS assay to identify small molecule agonists of the sonic hedgehog signaling (Shh) pathway (AID 1259368; calls by dose curve;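 also: NIH/3T3-derived 3T3Gli1-Luc cells carrying a stable Gli1-driven firefly luciferase reporter; series mostly up to about 92 µM; nearly all actives have a fitted effect of over 15% in size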)
How it was run: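 NIH/3T3-derived 3T3Gli1-Luc cells with stably integrated Gli1-driven firefly luciferase, 2,000 cells/well, compounds added after 4 hr. Incubated 24 hr at 37C, 5% CO2; luminescence read after 30 min with luciferase reagent at room temperature.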

[17] = qHTS assay to identify small molecule antagonists of the sonic hedgehog signaling (Shh) pathway (AID 1259369; calls by dose curve; also: nearly all actives have a fitted effect of over 45% in size; also: potency is read from the fitted curve at half-maximal effect)
How it was run: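 NIH/3T3-derived Gli1-Luc reporter cells plated 4 h, dosed with compound, then stimulated with conditioned medium for 24 h at 37 C. Firefly luciferase luminescence read after 30 min with detection reagent at room temperature.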

[18] = target: Estrogen receptor (Homo sapiens) (UniProt P03372); experiment: qHTS assay to identify small molecule antagonists of the estrogen receptor alpha (ER-alpha) signaling pathway using the BG1 cell line in the presence of 0.1 nM 17-beta-estradiol (AID 1259244); also: nearly all actives have a fitted effect of over 50% in size; also: potency is read from the fitted curve at half-maximal effect
How it was run: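 VM7Luc4E2 cells (endogenous full-length ER-alpha, 4×ERE-luciferase), kept 5 days in phenol red-free, charcoal-stripped FBS medium; 4,000 cells/well. Compounds added with 0.1 nM (final) 17beta-estradiol, 22 hr at 37C; luminescence read with ONE-Glo after 30 min.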

[19] = qHTS assay to identify small molecule HDAC inhibitors - cell viability counter screen (AID 1259365)
How it was run: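 After overnight seeding at 1,500 cells per well, wild-type HCT-116 cultures took up compounds in DMSO for 2hr at 37 C. Viable cell content came from luminescence with CellTiter-Glo.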

[20] = target: Androgen receptor (Homo sapiens) (UniProt P10275); experiment: qHTS assay to identify small molecule antagonists of the androgen receptor (AR) signaling pathway using the MDA cell line in the presence of 0.5 nM R1881 (AID 1259243); also: nearly all actives have a fitted effect of over 50% in size
How it was run: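 MDA-kb2 cells (MMTV-luciferase, responsive to AR and GR) at 3,000/well, rested 5 h at 37C, 0% CO2, then given compounds plus 0.5 nM R1881 (final) for 16 hr. Luciferase read with ONE-Glo after 30 min at room temperature.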

Chain of Androgen receptor (Homo sapiens) (P10275 whole entry, looked up): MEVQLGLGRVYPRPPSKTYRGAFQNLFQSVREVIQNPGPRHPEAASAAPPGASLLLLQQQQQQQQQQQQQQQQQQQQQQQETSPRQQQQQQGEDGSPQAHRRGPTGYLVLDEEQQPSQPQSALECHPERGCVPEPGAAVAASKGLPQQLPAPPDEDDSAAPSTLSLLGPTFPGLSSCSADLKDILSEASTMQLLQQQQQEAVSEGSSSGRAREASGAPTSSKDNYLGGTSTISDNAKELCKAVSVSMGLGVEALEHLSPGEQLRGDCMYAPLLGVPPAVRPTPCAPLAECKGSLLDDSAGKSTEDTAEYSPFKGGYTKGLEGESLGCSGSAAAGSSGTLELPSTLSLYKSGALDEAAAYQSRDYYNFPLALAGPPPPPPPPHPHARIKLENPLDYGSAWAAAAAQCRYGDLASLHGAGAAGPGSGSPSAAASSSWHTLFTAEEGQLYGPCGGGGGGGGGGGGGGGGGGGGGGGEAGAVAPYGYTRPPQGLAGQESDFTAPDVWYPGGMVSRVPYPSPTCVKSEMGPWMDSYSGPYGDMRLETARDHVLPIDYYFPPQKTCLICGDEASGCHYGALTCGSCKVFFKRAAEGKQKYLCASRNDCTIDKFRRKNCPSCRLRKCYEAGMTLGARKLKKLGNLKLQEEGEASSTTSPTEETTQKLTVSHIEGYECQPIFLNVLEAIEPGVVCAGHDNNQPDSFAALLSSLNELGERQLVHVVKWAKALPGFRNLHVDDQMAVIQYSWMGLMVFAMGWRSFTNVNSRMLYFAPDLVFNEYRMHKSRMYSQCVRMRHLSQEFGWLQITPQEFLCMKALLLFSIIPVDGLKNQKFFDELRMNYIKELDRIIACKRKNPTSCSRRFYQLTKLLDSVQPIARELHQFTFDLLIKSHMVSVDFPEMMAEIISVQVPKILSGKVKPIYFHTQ
Chain of Estrogen receptor (Homo sapiens) (P03372 whole entry, looked up): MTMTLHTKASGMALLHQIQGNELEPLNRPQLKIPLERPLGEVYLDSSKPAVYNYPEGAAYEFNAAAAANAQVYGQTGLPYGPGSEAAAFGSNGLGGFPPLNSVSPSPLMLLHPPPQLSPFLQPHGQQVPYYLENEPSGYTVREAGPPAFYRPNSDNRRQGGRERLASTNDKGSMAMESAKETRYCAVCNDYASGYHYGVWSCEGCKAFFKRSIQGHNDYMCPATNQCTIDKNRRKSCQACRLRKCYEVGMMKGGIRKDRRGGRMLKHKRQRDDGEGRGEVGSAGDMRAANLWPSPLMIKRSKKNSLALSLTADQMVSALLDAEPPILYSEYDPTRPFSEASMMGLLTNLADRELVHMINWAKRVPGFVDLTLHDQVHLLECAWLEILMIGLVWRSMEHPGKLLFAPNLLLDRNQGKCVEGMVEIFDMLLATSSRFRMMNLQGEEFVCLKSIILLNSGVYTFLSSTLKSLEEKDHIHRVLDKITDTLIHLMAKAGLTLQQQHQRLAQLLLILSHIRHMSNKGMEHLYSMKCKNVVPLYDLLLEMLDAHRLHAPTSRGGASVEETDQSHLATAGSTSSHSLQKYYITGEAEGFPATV

SMILES	Potency [1]	Potency [2]	Potency [3]	Potency [4]	Potency [5]	Potency [6]	Potency [7]	Potency [8]	Potency [9]	Potency [10]	Potency [11]	outcome [12]	Potency [13]	Potency [14]	Potency [15]	Potency [16]	Potency [17]	Potency [18]	Potency [19]	Potency [20]
CN1Cc2c(N)cccc2C(c2ccccc2)C1 (stereo not given)	inactive	inactive	inactive	inactive	inactive	inactive	inactive	inactive	inactive	inactive	inactive	inactive	inactive	inactive	inactive	inactive	inactive			
COc1c(Cl)ccc(Cl)c1C(=O)O	inactive	inactive	inactive	inactive	inactive	inactive	inactive	inactive	inactive	inactive	inactive		inactive	inactive	inactive	inactive	inactive	inactive	inactive	
N#CCC(=O)O	inactive	inactive	inactive	inactive	inactive	inactive	inactive	inactive	inactive	inactive	inactive		inactive	inactive	inactive	inactive	inactive and 54.5 µM (active)	inactive	inactive	
COC(=O)OC	inactive	inactive	inactive	inactive	inactive	inactive	inactive	inactive	inactive	inactive	inactive		inactive	inactive	inactive	inactive	inactive		inactive	
CC(C)(CO)CO	inactive	inactive	inactive	inactive	inactive	inactive	inactive	inactive	inactive	inactive	inactive		inactive	inactive	inactive	inactive	inactive	inactive	inactive	inactive
O=C1OC(=O)c2c(Cl)c(Cl)c(Cl)c(Cl)c21	inactive	inactive	inactive	inactive	inactive	inactive	inactive	inactive	inactive	inactive	inactive		inactive	inactive	inactive	inactive	inactive		inactive	
COCN(COC)c1nc(N(COC)COC)nc(N(COC)COC)n1	inactive	inactive	inactive	inactive	inactive	inactive	inactive	inactive	inactive	inactive	inactive		inactive	inactive	inactive	inactive	inactive	inactive		
COc1ccc(N)c(OC)c1	inactive	inactive	inactive	inactive	inactive	inactive	inactive	inactive	inactive	inactive	inactive		inactive	inactive		inactive	9.31 µM (active)	inactive	inactive	
CCCCCCCCO	inactive	inactive	inactive	inactive	inactive	inactive	inactive	inactive	inactive	inactive	inactive		inactive	inactive	inactive	inactive	inactive	inactive	inactive	
COc1ccc2cc3[n+](cc2c1OC)CCc1cc2c(cc1-3)OCO2	inactive	inactive	inactive	inactive	4.4 µM (active) and 10.7 µM (active)		inactive	inactive	inactive		10.6 µM (active)	inactive	inactive	inactive	inactive	inactive	inactive	1.55 µM (active) and 11.9 µM (active)		
CCCCCNCCCCC	inactive	inactive	inactive	inactive	inactive	inactive	inactive	inactive	inactive	inactive	inactive		inactive	inactive	inactive	inactive	inactive			
CC(=O)OCc1ccc2c(c1)OCO2	inactive	inactive	inactive	inactive	inactive	inactive	inactive	inactive	inactive	inactive	inactive		inactive	inactive	inactive	inactive	inactive			
COc1ccccc1[N+](=O)[O-]	inactive	inactive	inactive	inactive	inactive	inactive	inactive	inactive	inactive	inactive	inactive		inactive	inactive	inactive	inactive	inactive			
CCCCCCCCC(=O)O	inactive	inactive		inactive	inactive	inactive	inactive	inactive	inactive	inactive	inactive		inactive	inactive	inactive	inactive	inactive	inactive		
CC[N+](CC)(CC(=O)Nc1c(C)cccc1C)Cc1ccccc1	inactive	inactive		inactive	inactive	inactive	inactive	inactive	inactive	inactive	inactive	inactive	inactive	inactive	inactive	inactive	inactive		inactive	
Cc1ccccc1Cl	inactive	inactive		inactive	inactive	inactive	inactive	inactive	inactive	inactive	inactive		inactive	inactive	inactive	inactive	inactive	inactive		inactive

SMILES	Potency [1]	Potency [2]	Potency [3]	Potency [4]	Potency [5]	Potency [6]	Potency [7]	Potency [8]	Potency [9]	Potency [10]	Potency [11]	outcome [12]	Potency [13]	Potency [14]	Potency [15]	Potency [16]	Potency [17]	Potency [18]	Potency [19]	Potency [20]
OCCOCCOCCOCCOCCO	inactive	inactive	inactive	inactive	inactive	inactive	inactive	inactive	inactive	inactive	inactive		inactive	inactive	inactive	inactive	inactive			
C=CC(=O)NCOCCCC	inactive	inactive		inactive	inactive	inactive	inactive	inactive	inactive	inactive	inactive		inactive	inactive	inactive	inactive	inactive	inactive		
Cc1ccccc1C=O	inactive	inactive		inactive	inactive	inactive	inactive	inactive	inactive	inactive	inactive		inactive	inactive	inactive	inactive	inactive	inactive	inactive	
Cc1cc(C)c(O)c(C)c1	inactive	inactive		inactive	inactive	inactive	inactive	inactive	inactive	inactive	inactive		inactive	inactive	inactive	inactive	inactive	inactive	inactive	
O=C(O)Cc1c[nH]c2ccccc12	inactive	inactive	inactive	inactive	inactive	inactive	inactive	inactive	inactive	inactive	inactive		inactive	inactive	inactive	inactive	inactive			
Oc1ccc(Cc2ccccc2O)cc1	inactive	inactive		inactive	12.3 µM (active)		inactive	inactive	inactive	inactive	inactive		inactive	inactive	inactive	inactive	43.3 µM (active)	inactive	inactive	
CC1(C)[C@@H](O[C@H]2O[C@H](C(=O)O)[C@@H](O)[C@H](O)[C@H]2O[C@@H]2O[C@H](C(=O)O)[C@@H](O)[C@H](O)[C@H]2O)CC[C@]2(C)[C@H]3C(=O)C=C4[C@@H]5C[C@@](C)(C(=O)O)CC[C@]5(C)CC[C@@]4(C)[C@]3(C)CC[C@@H]12	inactive	inactive	inactive	inactive	inactive	inactive	inactive		inactive	inactive	inactive	inactive	inactive	inactive	inactive	inactive	inactive		inactive	
CCOC(=O)CC(=O)OCC	inactive	inactive		inactive	inactive	inactive	inactive	inactive	inactive	inactive	inactive		inactive	inactive	inactive	inactive	inactive			
CCN(CC)CCNC(=O)c1ccc(N)cc1	inactive	inactive		inactive	inactive	inactive	inactive	inactive	inactive	inactive	inactive	inactive	inactive	inactive	inactive	inactive	inactive		inactive	
O=C1O[C@H]([C@H](O)CO)C(O)=C1O	inactive	inactive		inactive	inactive	inactive	inactive	inactive	inactive	inactive	inactive		inactive	inactive	inactive	inactive	inactive		inactive	
Cc1ccc(Cl)cc1	inactive	inactive		inactive	inactive	inactive	inactive	inactive	inactive	inactive	inactive		inactive	inactive	inactive	inactive	inactive	inactive	inactive	
C1CCCNCC1	inactive	inactive		inactive	inactive	inactive	inactive	inactive	inactive	inactive	inactive		inactive	inactive	inactive	inactive	inactive	inactive	inactive	
COC(=O)/C=C\C(=O)OC	inactive	inactive		inactive	inactive	inactive	inactive	inactive	inactive	inactive	inactive		inactive	inactive	inactive	inactive	inactive		inactive	
CC1=CC(=O)CC(C)(C)C1	inactive	25.3 µM (active) and inactive	inactive	inactive	inactive	inactive	inactive	inactive	inactive		inactive		inactive	inactive	inactive	inactive	inactive		inactive	
CN1CCCC1=O	inactive	inactive		inactive	inactive	inactive	inactive	inactive	inactive	inactive	inactive		inactive	inactive	inactive	inactive	inactive	inactive	inactive	
CC(=O)OC/C=C(\C)CCC=C(C)C	inactive	inactive		inactive	inactive	inactive	inactive	inactive	inactive	inactive	inactive		inactive	inactive	inactive	inactive	inactive	inactive	inactive	
